{"source": "PubChem BioAssay AID1347131", "about": "(National Center for Advancing Translational Sciences (NCATS), 2019)", "note": "The whole screen tested about 410,000 compounds, of which about 2,000 (0.49%) were called active. Inconclusive results (about 8%) are left out. The call rests on the fitted dose curve; tested in HEK293 reporter line. The list comes from a sample in which actives are over-represented; it also holds similar structures and randomly drawn compounds. A call without a number means that no potency is given here. Potency means the concentration at half of the fitted maximal effect."}
{"test": "qHTS Assay for Foot and Mouth Disease Virus Antivirals: Primary Screen against the MLPCN compound library; further: nearly all actives have a fitted effect of over 55% in size", "conditions": "FMDV antiviral cell-based qHTS; series mostly up to 57.9 µM"}
{"smiles": "COc1cc(NS(=O)(=O)c2cc(Br)cc3c2N(C(=O)C2CC2)CC3)cc(OC)c1", "Potency": "12.6 µM (active)"}
{"smiles": "O=C(Nc1ccc(N2CCOCC2)cc1)c1cnccn1", "Potency": "12.6 µM (active)"}
{"smiles": "CSc1ccc(/C=C/c2nc3ccccc3n2S(=O)(=O)c2ccc(F)c(C)c2)cc1", "Potency": "20 µM (active)"}
{"smiles": "CCN1CCN(C(=O)c2ccc(NS(=O)(=O)c3ccccc3)cc2)CC1", "Potency": "inactive"}
{"smiles": "COc1ccccc1C(CNC(=O)c1ccc(OCc2c(C)noc2C)cc1)N1CCCC1", "note": "(stereo not drawn)", "Potency": "inactive"}
{"smiles": "CCOc1ccccc1/C=N/n1c(C)nc2ccccc2c1=O", "Potency": "inactive"}
{"smiles": "COc1cccc(/C=N/Nc2ccc(C(=O)O)cc2)c1O", "Potency": "inactive"}
{"smiles": "Cc1ccc(CSCC(=O)N2CCN(Cc3ccc4c(c3)OCO4)CC2)cc1", "Potency": "inactive"}
{"smiles": "COc1ccc(N2CCN(C(=O)Cn3cnc4c(cnn4-c4ccc(C)cc4)c3=O)CC2)cc1", "Potency": "inactive"}
{"smiles": "Cc1nn(CC(C)C)c(Cl)c1C(=O)N(C)CC(=O)Nc1ccc(Cl)cc1", "Potency": "inactive"}
{"smiles": "Cc1ccc2c(CC(=O)N3CCN(S(=O)(=O)c4cccs4)CC3)coc2c1", "Potency": "inactive"}
{"smiles": "Cc1cccc(NC(=O)c2ccc3c(=O)n4c(nc3c2)CCCCC4)n1", "Potency": "12.6 µM (active)"}
{"smiles": "CCc1ccc(-n2c(=O)c3c4c(sc3n(CC(=O)N3CCCCC3CC)c2=O)CCC4)cc1", "note": "(stereo not drawn)", "Potency": "inactive"}
{"smiles": "COc1cccc(-n2c(=O)c3c(C)c(C(=O)N(C)C)sc3n(Cc3ccc(F)cc3Cl)c2=O)c1", "Potency": "inactive"}
{"smiles": "CCOc1ccc(-c2nnc(-c3cccs3)o2)cc1", "Potency": "15.8 µM (active)"}
{"smiles": "CCCOc1ccc(C(=O)Nc2ccc3oc(-c4cccc(Cl)c4Cl)nc3c2)cc1", "Potency": "inactive"}
{"smiles": "O=C(N/N=C/c1cccc([N+](=O)[O-])c1)c1ccc(CN2CCOCC2)cc1", "Potency": "inactive"}
{"smiles": "CCCn1nc(C(=O)Nc2nc(-c3ccccn3)cs2)c2ccccc2c1=O", "Potency": "inactive"}
{"smiles": "CC1CN(S(=O)(=O)c2ccc(C(=O)Nc3ccccc3F)cc2)CC(C)O1", "note": "(stereo not drawn)", "Potency": "inactive"}
{"smiles": "O=C(Nc1ccc2c(c1)OCO2)c1cc(-c2ccc(Br)cc2)on1", "Potency": "inactive"}
{"smiles": "CCOCCc1nnc(NC(=O)CS(=O)(=O)Cc2ccccc2)s1", "Potency": "inactive"}
{"smiles": "O=C(CCS(=O)(=O)c1ccccc1)Nc1ccccc1-c1nc2ccccc2s1", "Potency": "inactive"}
{"smiles": "COc1ccc(CNC(=O)C[C@H]2C[C@H](C(=O)N(C(C)C)C(C)C)[C@@]3(C)c4[nH]c5ccc(Cl)cc5c4CCN3C2=O)cc1OC", "Potency": "inactive"}
{"smiles": "CCn1c(N2CCN(S(=O)(=O)c3ccccc3C(F)(F)F)CC2)nc2ccccc21", "Potency": "inactive"}
{"smiles": "O=C1c2cccnc2Oc2ccc(Cl)cc2N1Cc1ccc(F)cc1", "Potency": "inactive"}
{"smiles": "COC(=O)C1=C(C)N(c2cccc3ccccc23)C(=O)C1", "Potency": "inactive"}
{"smiles": "COc1ccccc1-c1noc(-c2ccc(N3CCN(c4ccccc4)CC3)c([N+](=O)[O-])c2)n1", "Potency": "inactive"}
{"smiles": "COc1ccc(NS(=O)(=O)c2ccc(-n3cccn3)cc2)cc1OC", "Potency": "inactive"}
